# Data from PubChem BioAssay AID2061317 (National Center for Advancing Translational Sciences (NCATS), 2025).
# Results filed as inconclusive are left out. Active and inactive are the calls of the source. Calls come from the whole dose curve; as a rule, active = well fitted inhibition curve with a large enough effect; inconclusive = small, poorly fitted or top-dose-only effect; inactive = flat fitted curve, though single readings scatter.
# Test: Identification of antibody-drug conjugate (ADC) payloads which are substrates of ATP-binding cassette drug efflux transporters: ABCB1-HEK293-MDR-19 cell line with tariquidar
# Settings: HEK293 ABCB1 (MDR-19) + tariquidar, CellTiter-Glo viability, 48 h
# Text: Antibody-drug conjugates (ADCs) feature an antibody recognizing a specific protein joined to a potent toxic payload. Numerous antibody-drug conjugates have received FDA approval; however, clinical resistance arises. Resistance mechanisms include decreased expression or mutation of the antibody target, impaired payload release, or increased expression of ATP-binding cassette (ABC) efflux transporters associated with multidrug resistance. We therefore sought to characterize the interaction of ABC multidrug transporters with ADC payloads. We performed a high-throughput screen with 27 common ADC payloads using cells lines expressing ABC transporters P-glycoprotein (P-gp, encoded by ABCB1) or ABCG2 (encoded by ABCG2). Confirmatory assays were also performed using cells transfected to express P-gp, ABCG2, or MRP1 (encoded by ABCC1). Several commonly used ADC payloads were substrates of P-gp, including calicheamicin gamma1, monomethyl auristatin E, DM1, and DM4. All the pyrrolobenzodiazepines tested - SJG136, SGD-1882, SG2057, and SG3199 - were substrates of P-gp, ABCG2, and MRP1. […] These findings highlight the risk of transporter-mediated resistance with certain ADC payloads and underscore the importance of selecting payloads that evade ABC transporter recognition in future ADC development.
# HEK-293 cells were transfected with empty vector (pcDNA) or vector containing the human ABCB1 (MDR-19), ABCG2 (R-5), or ABCC1 gene (MRP1) and were maintained in EMEM with 2 mg/mL G418 added to maintain transporter expression. The HeLa derivative KB-3-1 and the P-gp overexpressing KB-8-5-11 subline were maintained in DMEM; KB-8-5-11 additionally received 100 ng/mL colchicine. H460 parental cells were obtained from the Division of Cancer Treatment and Diagnosis Tumor Repository, National Cancer Institute at Frederick, MD and were cultured in RPMI. The ABCG2 expressing subline H460 MX20 was generated by selecting H460 cells in 20 nM mitoxantrone. Media in all cases was supplemented with 10% FBS and 1% penicillin-streptomycin. We explored 27 common ADC payloads, in two orthogonal, paired cell line sets-a drug selected and transfected set for each transporter--to identify substrates of the ABC transporters P-gp and ABCG2. Compounds were sourced from Levena Biopharma (San Diego, CA), Selleck Chem (Houston, TX), ChemieTek (Indianapolis, IN), or Microsource Discovery Systems (Gaylordsville, CT). Screening was performed as previously described. Briefly, cells were plated at a density of 500 cells/well in 1536 well plates with compounds added using a 1536-head pin tool (Kalypsys, San Diego CA). Cells were incubated with cytotoxic drugs and processed with CellTiter Glo reagent (Promega, Madison, WI) to determine viability after 48 hours. P-gp substrates were identified by comparing compound activity between paired sets of low-expressing (sensitive) and over-expressing (resistant) cell lines.
row,Compound,Potency
1,COc1cc2cc(c1Cl)N(C)C(=O)C[C@H](OC(=O)C(C)C)[C@]1(C)O[C@H]1[C@H](C)[C@@H]1C[C@@](O)(NC(=O)O1)[C@H](OC)C=CC=C(C)C2,0.3 nM (active)
2,CC[C@H](C)[C@H](NC(=O)[C@H]1CCCCN1C)C(=O)N(C)[C@H](C[C@@H](OC(C)=O)c1nc(C(=O)N[C@@H](Cc2ccccc2)C[C@H](C)C(=O)O)cs1)C(C)C,3.3 nM (active)
3,COc1cc2cc(C(=O)N3C[C@@H](CCl)c4c3cc(O)c3ccccc43)[nH]c2c(OC)c1OC,1.7 nM (active)
4,CC[C@@]1(O)C(=O)OCc2c1cc1n(c2=O)Cc2cc3ccccc3nc2-1,13.3 nM (active)
5,COc1cc2cc(c1Cl)N(C)C(=O)C[C@H](OC(=O)[C@H](C)N(C)C(=O)CCC(C)(C)S)[C@]1(C)OC1[C@H](C)C1C[C@@](O)(NC(=O)O1)[C@H](OC)/C=C/C=C(\C)C2 (some centres not stated),1.2 nM (active)
6,CC[C@H](C)[C@@H]([C@@H](CC(=O)N1CCC[C@H]1[C@H](OC)[C@@H](C)C(=O)N[C@H](C)[C@@H](O)c1ccccc1)OC)N(C)C(=O)[C@@H](NC(=O)[C@H](C(C)C)N(C)C)C(C)C,1.3 nM (active)
7,COc1cccc2c1C(=O)c1c(O)c3c(c(O)c1C2=O)C[C@@](O)(C(=O)CO)CC3OC1CC(N2CCOC(OC)C2)C(O)C(C)O1 (some centres not stated),1.3 nM (active)
